Reference: PubChem BioAssay (NCI)
Compounds without any hit were thinned out: in the full panel of roughly 79,000, 15% have a hit. The source made the active and inactive calls. No stated cut-off is given here; in the data, active means growth inhibition above about 70%; inactive means the rest.

Legend:
[1] = NCI Yeast Anticancer Drug Screen. Data for the rad50 strain (AID 155);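 further: 0% = growth of vehicle-only cultures of the same strain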; settings: S. cerevisiae rad50 strain growth inhibition, stronger effect = higher value
Procedure, shortened: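 Growth of the mutant yeast was measured after compound exposure and referenced to vehicle-treated cultures.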

[2] = NCI Yeast Anticancer Drug Screen. Data for the mec2-1 strain (AID 157); settings: S. cerevisiae mec2-1 strain, stronger effect = higher value
Procedure, shortened: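 Mutant yeast (mec2-1) grown with compound; growth inhibition relative to vehicle control reported.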

[3] = NCI Yeast Anticancer Drug Screen. Data for the sgs1 mgt1 strain (AID 161);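 further: 0% = growth of cultures given vehicle only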; settings: S. cerevisiae sgs1 mgt1 strain, stronger effect = higher value
Procedure, shortened: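 Percent growth inhibition was derived by comparing compound-exposed mutant yeast with vehicle-exposed cultures. The strain carries alterations in DNA damage repair.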

[4] = NCI Yeast Anticancer Drug Screen. Data for the cln2 rad14 strain (AID 165);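 further: 0% = growth equal to vehicle treated cultures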; settings: S. cerevisiae cln2 rad14 strain, stronger effect = higher value
Procedure, shortened: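 Readout is yeast growth inhibition versus vehicle-treated controls, using a strain with cln2 and rad14 alterations exposed to compound.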

[5] = NCI Yeast Anticancer Drug Screen. Data for the bub3 strain (AID 167); settings: S. cerevisiae bub3 mutant strain, stronger effect = higher value
Procedure, shortened: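 Whole-cell yeast assay. The mutant strain was incubated with compounds, and growth inhibition was determined by comparison with vehicle-treated cells.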

[6] = NCI Yeast Anticancer Drug Screen. Data for the mlh1 rad18 strain (AID 175); settings: S. cerevisiae mlh1 rad18 strain growth inhibition, stronger effect = higher value
Procedure, shortened: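 Genetically defined yeast (DNA repair-deficient) exposed to compounds; growth inhibition determined relative to vehicle.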

[7] = at 5.0 µM (retest, dose inferred, filed as 0.5)
[8] = at 50.0 µM (retest, dose inferred, filed as 5.0)

Measured: growth inhibition

CCCCCCCN(CCCCCCC)CC(O)c1ccc2ccc3ccccc3c2c1 (stereo not given)
active: [1]; [8] 76% | [2]; [8] 73% | [3]; [8] 85% | [3]; at 50.0 µM 81.2% | [5]; [8] 78% | [6]; [8] 78% | [6]; at 50.0 µM 79.2%
inactive: [1]; [7] 19% | [1]; at 50.0 µM 68.2% | [2]; [7] 8% | [2]; at 50.0 µM 62% | [3]; [7] 36% | [4]; [7] 13% | [4]; [8] 59% | [4]; at 50.0 µM 38% | [5]; [7] 16% | [5]; at 50.0 µM 59.4% | [6]; [7] 12%

Clc1ccc(N=Cc2c3ccccc3cc3ccccc23)c(Cl)c1
inactive: [1]; [7] 0% | [1]; [8] -3% | [2]; [7] 3% | [2]; [8] 2% | [3]; [7] -5% | [3]; [8] 5% | [4]; [7] 15% | [4]; [8] 22% | [4]; at 50.0 µM 31% | [5]; [7] 2% | [5]; [8] 29% | [6]; [7] -7% | [6]; [8] 44%
active: [1]; at 50.0 µM 79.7% | [2]; at 50.0 µM 85.4% | [3]; at 50.0 µM 87.4% | [5]; at 50.0 µM 79.5% | [6]; at 50.0 µM 77.5%

OC(c1cc2ccccc2o1)c1cc2ccccc2s1 (stereo not given)
inactive: [1]; [7] -4% | [1]; at 50.0 µM 44.2% | [2]; [7] -11% | [3]; [7] 2% | [3]; [8] 46% | [4]; [7] -12% | [4]; at 50.0 µM 61.6% | [5]; [7] -6% | [6]; [7] 16% | [6]; at 50.0 µM 43%
active: [1]; [8] 95% | [2]; [8] 94% | [2]; at 50.0 µM 75.2% | [3]; at 50.0 µM 70.4% | [4]; [8] 97% | [5]; [8] 93% | [5]; at 50.0 µM 78.7% | [6]; [8] 94%

COC(=O)c1[nH]cnc1/N=N/N(C)C
inactive: [5]; [7] 49% | [5]; [8] 49%
active: [1]; [7] 98% | [1]; [8] 98% | [1]; at 50.0 µM 98.8% | [2]; [7] 99% | [2]; [8] 99% | [2]; at 50.0 µM 98.9% | [3]; [7] 99% | [3]; [8] 99% | [3]; at 50.0 µM 99.5% | [4]; [7] 99% | [4]; [8] 98% | [4]; at 50.0 µM 99% | [5]; at 50.0 µM 98.8% | [6]; [7] 98% | [6]; [8] 99% | [6]; at 50.0 µM 99.3%

O=S(=O)(O)SCCNCCCCCC1CCCCC1
active: [1]; [8] 87% | [2]; [8] 94% | [3]; [8] 83% | [4]; [8] 71% | [5]; [8] 95% | [6]; [8] 93%
inactive: [1]; [7] 20% | [1]; at 50.0 µM 15.3% | [2]; [7] 27% | [2]; at 50.0 µM 22.5% | [3]; [7] 19% | [3]; at 50.0 µM 65.5% | [4]; [7] 32% | [4]; at 50.0 µM 18.6% | [5]; [7] 17% | [5]; at 50.0 µM 52.2% | [6]; [7] 34% | [6]; at 50.0 µM 30.6%

Nc1nc2c(ccc3ccccc32)s1
inactive: [1]; [7] -3% | [1]; [8] 36% | [1]; at 50.0 µM 66% | [2]; [7] -17% | [2]; [8] 37% | [2]; at 50.0 µM 50.6% | [3]; [7] 6% | [3]; [8] 54% | [3]; at 50.0 µM 67.5% | [4]; [7] 14% | [4]; [8] 33% | [4]; at 50.0 µM 61.2% | [5]; [7] -22% | [5]; [8] 52% | [5]; at 50.0 µM 56.9% | [6]; [7] 1% | [6]; at 50.0 µM 57.6%
active: [6]; [8] 72%

CC(=O)Nc1cccc2ccc(C)cc12
inactive: [1]; [7] 0% | [1]; [8] 1% | [1]; at 50.0 µM -5.5% | [2]; [7] 2% | [2]; [8] 4% | [2]; at 50.0 µM 4.85% | [3]; [7] 1% | [3]; [8] 1% | [3]; at 50.0 µM -22.9% | [4]; [7] 1% | [4]; [8] 5% | [5]; [7] 1% | [5]; [8] -1% | [5]; at 50.0 µM 23.1% | [6]; [7] 0% | [6]; [8] 2% | [6]; at 50.0 µM 41.8%
active: [4]; at 50.0 µM 71.3%

Cc1cc(/C=C/c2cccc[n+]2C)c(C)n1-c1ccccc1
inactive: [1]; [7] 4% | [2]; [7] -1% | [3]; [7] 1% | [4]; [7] -4% | [5]; [7] -8% | [5]; at 50.0 µM 17.1% | [6]; [7] 6%
active: [1]; [8] 85% | [1]; at 50.0 µM 96% | [2]; [8] 93% | [2]; at 50.0 µM 91.6% | [3]; [8] 90% | [3]; at 50.0 µM 95.8% | [4]; [8] 85% | [4]; at 50.0 µM 90.8% | [5]; [8] 85% | [6]; [8] 94% | [6]; at 50.0 µM 93.7%

CCOC(=O)C(CCc1ccccc1[N+](=O)[O-])C(C)=O (stereo not given)
inactive: [1]; [7] 4% | [1]; [8] 61% | [2]; [7] 2% | [2]; [8] 11% | [2]; at 50.0 µM 27.6% | [3]; [7] -3% | [3]; [8] 42% | [3]; at 50.0 µM 66.8% | [4]; [7] -1% | [4]; [8] 8% | [4]; at 50.0 µM -8.55% | [5]; [7] -3% | [5]; [8] 8% | [5]; at 50.0 µM 54% | [6]; [7] -20% | [6]; [8] 45% | [6]; at 50.0 µM 69.7%
active: [1]; at 50.0 µM 78.9%

O=C1C=CC2=Nc3ccccc3CCC2=C1
active: [1]; [8] 95% | [1]; at 50.0 µM 90% | [2]; [8] 95% | [2]; at 50.0 µM 99% | [3]; [8] 95% | [3]; at 50.0 µM 87.7% | [4]; [8] 86% | [4]; at 50.0 µM 88.9% | [5]; [8] 97% | [5]; at 50.0 µM 98.8% | [6]; [8] 97% | [6]; at 50.0 µM 95.1%
inactive: [1]; [7] -151% | [2]; [7] -57% | [3]; [7] -63% | [4]; [7] -52% | [5]; [7] -67% | [6]; [7] -115%
